The source of these data is the supplement of paper PMC11482750.

± gives the standard deviation of the averaged measurements.

Compound in this assay: CCCCN=C=S [butyl isothiocyanate]
In words: control-subtracted net OSN firing rate; higher = stronger neuronal activation. As to conditions: odorant dilution (vol/vol): 1/100. How it is done:
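Single sensillum recordings from olfactory sensory neurons. The neurons sit in the maxillary palp or antennal sensilla of D. melanogaster (wild type, mutants, or at1 empty-neuron lines expressing Or42a homologs or the A181D S307P mutant) and of four Scaptomyza species. Each odorant was given as a 1 s pulse from 20 µl loaded on filter paper at 1:100 vol/vol, diluted in mineral oil (γ-hexalactone in DMSO). Spikes were counted in a 0.5 s window starting 0.2 s after onset, background was subtracted, the count was doubled, and the mean solvent-control response was subtracted.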
As for Canton-S (D. melanogaster) pb2a, the “control-subtracted net OSN firing rate” value stood at 3.43 ± 2.8 spikes/s.
As for S. pallida pb1b-like, the “control-subtracted net OSN firing rate” value is -4.33 ± 11 spikes/s.
Under Or67dGal4, UAS-Sfla Or42a3/+ at1 stands 27.7 ± 5 spikes/s.
In the case of S. montana pb3b-like it was 0.333 ± 6.1 spikes/s; in that of Or67dGal4, UAS-Dmel Or42a at1, 10.3 ± 7.7 spikes/s; in that of Canton-S (D. melanogaster) pb1b, -2.22 ± 8 spikes/s.
Consider Or67dGal4, UAS-Sfla Or42a2 at1, for which the “control-subtracted net OSN firing rate” value is 2.86 ± 5 spikes/s.
In the case of S. flava pb1b-like it was -17.7 ± 20 spikes/s.
With S. flava pb2a-like, the “control-subtracted net OSN firing rate” value was -3 ± 8.9 spikes/s.
On to Canton-S (D. melanogaster) pb1a, for which the “control-subtracted net OSN firing rate” value was found to be 8 ± 8.9 spikes/s.
As to Canton-S (D. melanogaster) pb3a, the “control-subtracted net OSN firing rate” value was 2.5 ± 6.6 spikes/s.
In the case of Canton-S (D. melanogaster) pb3b, the “control-subtracted net OSN firing rate” value was 2 ± 11 spikes/s.
Under S. montana pb3a-like stands 0.667 ± 10 spikes/s; under Or67dGal4, UAS-Sfla Or42a3 at1, 46 ± 28 spikes/s.
As for Or67dGal4; UAS-A181D S301P at1, the “control-subtracted net OSN firing rate” value was found to be 68.6 ± 33 spikes/s.
As for S. montana pb1a-like, the “control-subtracted net OSN firing rate” value is 92.3 ± 11 spikes/s.
With S. hsui pb3b-like, the “control-subtracted net OSN firing rate” value came out at 1 ± 2.8 spikes/s.
On to Or67dGal4; UAS-SflaOr42a4 at1, for which the “control-subtracted net OSN firing rate” value was found to be 120 ± 36 spikes/s.
Take Or67dGal4, UAS-Sfla A181D S307P/+ at1: the “control-subtracted net OSN firing rate” value stood at 29 ± 10 spikes/s.
With Or67dGal4; UAS-SflaOr42a3 at1, the “control-subtracted net OSN firing rate” value is 74.8 ± 23 spikes/s.
Turning to Canton-S (D. melanogaster) pb2b, the “control-subtracted net OSN firing rate” value is -1.71 ± 8.6 spikes/s.
Under S. pallida pb3a-like stands -3 ± 7.5 spikes/s.
In the case of Or67dGal4, UAS-Sfla Or42a4 at1 it was 96.7 ± 25 spikes/s.
Take S. hsui pb2a-like: the “control-subtracted net OSN firing rate” value was -1 ± 6 spikes/s.
Under S. hsui pb1b-like stands -1 ± 5.2 spikes/s; under S. pallida pb2b-like, 2.67 ± 9.3 spikes/s.
Consider S. hsui pb1a-like, for which the “control-subtracted net OSN firing rate” value amounted to 7.67 ± 5.8 spikes/s.
Under S. flava pb3a-like stands 5.67 ± 8.2 spikes/s; under S. pallida pb1a-like, 11.7 ± 10 spikes/s; under Or67dGal4, UAS-Spal Or42a at1, 18.2 ± 16 spikes/s.
On to S. hsui pb2b-like, for which the “control-subtracted net OSN firing rate” value was 3.67 ± 6.9 spikes/s.
For Or67dGal4, UAS-Sfla Or42a4/+ at1, the “control-subtracted net OSN firing rate” value was determined as 22.6 ± 4.1 spikes/s.
As to S. montana pb1b-like, the “control-subtracted net OSN firing rate” value is -15 ± 6.8 spikes/s.
In the case of S. flava pb2b-like, the “control-subtracted net OSN firing rate” value was -1.33 ± 10 spikes/s.
With S. pallida pb3b-like, the “control-subtracted net OSN firing rate” value was -1.67 ± 20 spikes/s.
As to S. flava pb1a-like, the “control-subtracted net OSN firing rate” value is 90.7 ± 22 spikes/s.
In the case of S. montana pb2b-like, the “control-subtracted net OSN firing rate” value is -0.333 ± 6 spikes/s.
Take S. flava pb3b-like: the “control-subtracted net OSN firing rate” value is 1.67 ± 15 spikes/s.
For the target S. montana pb2a-like, the “control-subtracted net OSN firing rate” value is 2 ± 4.6 spikes/s.
Take S. hsui pb3a-like: the “control-subtracted net OSN firing rate” value was 0 ± 6.8 spikes/s.
